Results on 21 compounds are retold here after PubChem BioAssay (NCI).

Molecules are shown by their SMILES. This is part of a sample that, as a whole, favours compounds with a hit. Of some 79,000 tested, about 15% had one in any assay. Unmarked numbers belong to inactive results. Calls of active or inactive are those of the source. Cut-off read from the data, not from the text of the source: active = growth inhibition above about 70%; inactive = the rest.

Assay [1] can be described thus: NCI Yeast Anticancer Drug Screen. Data for the rad50 strain (AID 155).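 Note: 0% = growth of vehicle-only cultures of the same strain.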 Conditions: S. cerevisiae rad50 strain growth inhibition; at 50.0 µM; stronger effect = higher value. Summed up: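 Cells are treated with compound, grown, and their growth is then scored against vehicle-only cultures of the same repair-deficient yeast strain.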
Assay [2] is described as follows: NCI Yeast Anticancer Drug Screen. Data for the mec2-1 strain (AID 157). The conditions noted are these: S. cerevisiae mec2-1 strain, at 50.0 µM, stronger effect = higher value. The method, boiled down:
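mec2-1 yeast strain, carrying an alteration in DNA damage repair or cell cycle control, was exposed to compounds; growth inhibition was measured relative to vehicle-treated controls.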

Assay [3] can be described thus: NCI Yeast Anticancer Drug Screen. Data for the sgs1 mgt1 strain (AID 161).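 Note: 0% = growth of cultures given vehicle only.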 The conditions noted are these: S. cerevisiae sgs1 mgt1 strain, at 50.0 µM, stronger effect = higher value. Summed up: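 This yeast growth screen uses a strain with defined DNA-repair lesions; compound-treated growth is compared with vehicle-treated growth.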
A short description of assay [4]: NCI Yeast Anticancer Drug Screen. Data for the cln2 rad14 strain (AID 165).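 Note: 0% = growth equal to vehicle treated cultures.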 Conditions: S. cerevisiae cln2 rad14 strain, at 50.0 µM, stronger effect = higher value. Summed up: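 Yeast carrying cln2 and rad14 alterations (cell cycle control and DNA damage repair) were exposed to compounds. Growth inhibition was measured against vehicle-treated controls.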
Assay [5] in a line: NCI Yeast Anticancer Drug Screen. Data for the bub3 strain (AID 167). The conditions noted are these: S. cerevisiae bub3 mutant strain, at 50.0 µM, stronger effect = higher value. The method, boiled down:
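Part of a panel of yeast mutants defective in DNA damage repair or cell cycle regulation. Each strain is grown with compound, and inhibition is calculated relative to solvent-treated cultures.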

A short description of assay [6]: NCI Yeast Anticancer Drug Screen. Data for the mlh1 rad18 strain (AID 175). Conditions: S. cerevisiae mlh1 rad18 strain growth inhibition; at 50.0 µM; stronger effect = higher value. Summed up:
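Growth inhibition of the yeast strain was measured after compound exposure and expressed relative to vehicle-treated controls. The strain carries defined defects in DNA damage repair.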

Consider `CCC1(CCC(C)C)C(=O)NC(=O)N(C)C1=O` (stereo unspecified), for which the growth inhibition in assay [1] is -6.05%; in assay [2] it was -1.2%; in assay [3], -1.75%; in assay [4], -19.4%; in assay [5], -11.3%; in assay [6], -4.05%.
Consider `CCC(C#N)N1CC1` (stereo unspecified), for which the growth inhibition in assay [1] is -7.05%; in assay [2], 12.7%; in assay [3], -6.4%; in assay [4], 18.1%; in assay [5] it was -4.35%; in assay [6] it was 6%.
Consider `C[As+](C)(C)c1ccc(Br)c([N+](=O)[O-])c1`, for which the growth inhibition in assay [1] was 7.6%; in assay [2] it was -0.85%; in assay [3], -6%; in assay [4] it was -13.2%; in assay [5], -1.3%; in assay [6] it was 10.9%.
On to `O.O.[Cl][Pt+2][Cl].[NH-]CC[NH-]`, for which the growth inhibition was 23.6% in assay [1]; 10.7% in assay [2]; -2.15% in assay [3]; 41.5% in assay [4]; 16% in assay [5]; 9.85% in assay [6].
For the compound `O=C1CC(=O)NC(=S)N1`, the growth inhibition in assay [1] was 2.15%; in assay [2], 21.1%; in assay [3], -13.5%; in assay [4] it was -21.4%; in assay [5], 4.85%; in assay [6], -5.75%.
For the compound `CCCC[S][Sn]([CH2]CCC)([CH2]CCC)[S]CCCC`, the growth inhibition was 95.8% (active) in assay [1]; 92.3% (active) in assay [2]; 94.7% (active) in assay [3]; 89.2% (active) in assay [4]; 93.2% (active) in assay [5]; 95.5% (active) in assay [6].
Take `Cc1cc(-c2ccccc2)cc(-c2ccccc2)[o+]1`: the growth inhibition in assay [1] is 2.3%; in assay [2], -2.55%; in assay [3], 2%; in assay [4] it was -23%; in assay [5], 1%; in assay [6], 4.25%.
As to `CC(O)c1ccc(Br)cc1` (stereo unspecified), the growth inhibition is -7.95% in assay [1]; 13.3% in assay [2]; 3.55% in assay [3]; -72.4% in assay [4]; -1.45% in assay [5]; 16% in assay [6].
As to `CCOS(=O)(=O)c1ccc(C)cc1`, the growth inhibition is 13.8% in assay [1]; 8.25% in assay [2]; 3.35% in assay [3]; -0.95% in assay [4]; 8.45% in assay [5]; -5.2% in assay [6].
Regarding `O=C(COc1ccc(Cl)c(Cl)c1)Nc1ccc[n+](CC(=O)Nc2ccc(S(=O)(=O)F)cc2)c1`, the growth inhibition was 32.4% in assay [1]; 41.4% in assay [2]; 32.5% in assay [3]; 96.7% (active) in assay [4]; 45% in assay [5]; 22.1% in assay [6].
Consider `CC12CCC3C(CCC4CC(Cl)CCC43C)C1CCC2=O` (stereo unspecified), for which the growth inhibition in assay [1] is 9.95%; in assay [2] it was 8.5%; in assay [3], 6.25%; in assay [4], -59.4%; in assay [5], -6.1%; in assay [6], -5.05%.
On to `Cc1ccc(S(=O)(=O)OC2CC3c4ccccc4C2c2cccc[n+]23)cc1` (stereo unspecified), for which the growth inhibition was 68% in assay [1]; 7.5% in assay [2]; 36.4% in assay [3]; -18.4% in assay [4]; 8.8% in assay [5]; 12.1% in assay [6].
Turning to `NC(Cc1ccc(O)c(F)c1)C(=O)O` (stereo unspecified), the growth inhibition is -37.1% in assay [1]; -40.4% in assay [2]; -41.2% in assay [3]; -2.75% in assay [4]; -51.9% in assay [5]; -14.3% in assay [6].
As to `C[N+]12CCC(c3ccccc3)(CC1)C(O)C2` (stereo unspecified), the growth inhibition in assay [1] was -14.6%; in assay [2] it was -4.75%; in assay [3] it was 2.1%; in assay [4], -5.15%; in assay [5], 2.8%; in assay [6], 8.1%.
Turning to `CCOP(=O)(OCC)Oc1c(Cl)c(Cl)c(O)c(Cl)c1Cl`, the growth inhibition in assay [1] is -23.1%; in assay [2], -15.7%; in assay [3], 4.2%; in assay [4], -17.6%; in assay [5], 6.4%; in assay [6], -8.5%.
As for `Cc1c[nH]c2c1C13CC1CN(C(=O)c1cc4cc(NC(=O)c5cc6ccccc6o5)ccc4[nH]1)C3=CC2=O` (stereo unspecified), the growth inhibition is 84.9% (active) in assay [1]; 91.4% (active) in assay [2]; 90.3% (active) in assay [3]; 88.2% (active) in assay [4]; 90.2% (active) in assay [5]; 89% (active) in assay [6].
Consider `Clc1cccc(Cl)c1C(Cl)Cl`, for which the growth inhibition in assay [1] was -7.45%; in assay [2], -17.2%; in assay [3], -3.15%; in assay [4] it was -4.4%; in assay [5], -6.65%; in assay [6] it was -11.2%.
Consider `[Se]=[Hf]=[Se]`, for which the growth inhibition in assay [1] is 1.35%; in assay [2], -24.7%; in assay [3], -28.7%; in assay [4] it was -8.6%; in assay [5] it was -11.8%; in assay [6], -26.6%.
As to `Nc1ccc(C(=O)N/N=C/c2ccc(N(CCBr)CCBr)cc2)cc1`, the growth inhibition was 42.9% in assay [1]; 22.4% in assay [2]; 25.5% in assay [3]; 1.95% in assay [4]; 5.3% in assay [5]; 54.2% in assay [6].
As for `CC(=O)CP(=O)(O)O`, the growth inhibition in assay [1] is 23.3%; in assay [2], -11.6%; in assay [3], -0.15%; in assay [4] it was -55.9%; in assay [5] it was 10.1%; in assay [6], -6.35%.
Regarding `C=C(Br)C[N+]12CN3CN(CN(C3)C1)C2`, the growth inhibition was -2% in assay [1]; -6.55% in assay [2]; 2.15% in assay [3]; -6.95% in assay [4]; 2.7% in assay [5]; -17.2% in assay [6].
